Results filed as inconclusive are left out. A call without a number means that no potency is given here. The source made the active and inactive calls. The call rests on the fitted dose curve; in most records, active means well fitted inhibition curve with a large enough effect in the signal ratio in the repeat runs (not every such curve was filed as active); inconclusive means weak or mixed curves, or effect the other way; inactive means no such curve, though single readings can be large or run the other way; the % refers to the signal ratio.
These compounds were tested against Bile acid receptor (Homo sapiens) (UniProt Q96RI1) (assay: qHTS assay to identify small molecule antagonists of the farnesoid-X-receptor (FXR) signaling pathway (AID 743217)). Conditions: HEK293T FXR-UAS-bla, beta-lactamase ratio, CDCA-stimulated, 16 h; series mostly up to 62.6 µM.
Sequence of Bile acid receptor (Homo sapiens) (Q96RI1 whole entry, looked up): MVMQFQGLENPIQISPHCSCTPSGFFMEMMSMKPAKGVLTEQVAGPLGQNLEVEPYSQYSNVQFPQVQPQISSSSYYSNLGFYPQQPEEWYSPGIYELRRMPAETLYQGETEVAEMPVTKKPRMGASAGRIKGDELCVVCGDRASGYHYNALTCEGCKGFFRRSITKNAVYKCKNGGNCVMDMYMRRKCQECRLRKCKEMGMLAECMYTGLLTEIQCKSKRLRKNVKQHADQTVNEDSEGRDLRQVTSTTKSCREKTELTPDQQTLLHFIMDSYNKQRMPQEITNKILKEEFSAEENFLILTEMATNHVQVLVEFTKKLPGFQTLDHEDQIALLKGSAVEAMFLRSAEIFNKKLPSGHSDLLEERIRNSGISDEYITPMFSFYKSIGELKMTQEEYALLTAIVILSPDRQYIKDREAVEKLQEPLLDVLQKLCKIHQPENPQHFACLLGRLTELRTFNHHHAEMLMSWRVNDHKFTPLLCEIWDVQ
Source text: U.S. Tox21 Program National Center for Advancing Translational Sciences [NCATS] NIH Chemical Genomics Center [NCGC] U.S. Environmental Protection Agency [EPA] National Institutes of Environmental Health Sciences [NIEHS] National Toxicology Program [NTP] U.S. Food and Drug Administration [FDA] Tox21 Assay Overview: The farnesoid-X-receptor (FXR), a nuclear hormone receptor, is highly expressed in liver, intestine, kidney and adrenal cortex. Natural ligands of FXR are the bile acids (Cholic acid, Chenodeoxy cholic acid etc). FXR is an important regulator of diverse metabolic pathways, including the bile acid homeostasis, lipid and glucose metabolisms. FXR regulates the expression of target genes by binding either as a monomer or as a heterodimer with the retinoid X receptor (RXR). Numerous studies have reported that FXR exerts protective function during cholestasis, diabetes, liver regeneration, and cancer. To identify compounds that inhibit FXR signaling, GeneBLAzer FXR-UAS-bla HEK 293T cell line (Invitrogen, Carlsbad, CA) containing a beta-lactamase reporter gene under the control of a UAS response element was used to screen the Tox21 10K compound library.
Tox21 Assay Protocol Summary: FXR-bla cells were dispensed at 5000 cells/5uL/well in 1536-well black wall/clear bottom plates using a Multidrop Combi (Thermo Fisher Scientific, Waltham, MA) dispenser. After the assay plates were incubated at 37C and 5% CO2 for 5 h, 23 nL of compounds dissolved in DMSO, positive controls or DMSO only was transferred to the assay plate by a Pintool station (Kalypsys, San Diego, CA), followed by addition of 1 uL Chenodeoxycholic acid (50 uM, final concentration in the wells). The assay plates were incubated at 37C for 16 h. After 1 uL of LiveBLAzerTM B/G FRET substrate was added using a Bioraptr Flying Reagent Dispenser (FRD) workstation (Beckman Coulter, Indianapolis, IN), the plates were incubated at room temperature for 2 h, and fluorescence intensity was measured by an Envision plate reader (PerkinElmer, Shelton, CT).
`Cc1onc(-c2ccccc2Cl)c1C(=O)N[C@@H]1C(=O)N2[C@@H]1SC(C)(C)[C@@H]2C(=O)O` was tested, and the Potency was “inactive”.
For `CC(=O)OCC(C)OC(C)=O` (stereo not given), the Potency was “inactive”.
In the case of `CC1(C)CCC(C)(C)c2cc(C(=O)Nc3ccc(C(=O)O)cc3)ccc21`, the Potency is reported as “inactive”.
With `CCCCCCCC/C=C/CCCCCCCC1=NCCN1CCO` the Potency was 54.9 µM (active).
`O=C(O)c1c(Cl)cccc1Cl` was tested, and the Potency was “inactive”.
In the case of `Nc1c(Cl)cc(Cl)cc1Cl`, the Potency is reported as “inactive”.
`C[C@H](CCC(=O)O)[C@H]1CC[C@H]2[C@@H]3CC[C@@H]4C[C@H](O)CC[C@]4(C)[C@H]3CC[C@]12C` was tested, and the Potency was “inactive”.
`CN(C)c1ccc(SC#N)cc1` was tested, and the Potency was “inactive”.
In the case of `CCCC(C)c1ccccc1O` (stereo not given), the Potency is reported as “inactive”.
`CC(C)(C)C(=O)OCOC(=O)[C@@H]1N2C(=O)[C@@H](NC(=O)[C@H](N)c3ccccc3)[C@H]2SC1(C)C` was tested, and the Potency was “inactive”.
In the case of `N/C(=N\N=C\c1ccc(Cl)cc1)N/N=C/c1ccc(Cl)cc1`, the Potency is reported as “inactive”.
For `Cc1nc(-c2ccc3c(c2)CCN(CCC2CCC(NC(=O)/C=C/c4ccc(F)cc4)CC2)CC3)no1` (stereo not given), the Potency was “inactive”.
For `COc1cc(-c2ccc(N=C=O)c(OC)c2)ccc1N=C=O`, the Potency was “inactive”.
`Oc1ccc2c(c1)-c1ccccc1C2` was tested, and the Potency was “inactive”.
With `Oc1cccc2cc3cccc(O)c3c(O)c12` the Potency was “inactive”.
In the case of `C[n+]1ccn(Cc2ccccc2)c1`, the Potency is reported as “inactive”.
With `C[C@H]1[C@H]2CC[C@H]3[C@@H]4CC=C5C[C@@H](N(C)C)CC[C@]5(C)[C@H]4CC[C@]23CN1C` the Potency was “inactive”.
For `CCCCCCCCOc1ccccc1C(=O)Nc1ccc(C(=O)OCC[N+](C)(CC)CC)cc1`, the Potency was “inactive”.
For `C[C@]12CCC(=O)C=C1CC[C@@H]1[C@@H]2[C@@H](O)C[C@@]2(C)[C@H]1CC[C@]2(O)C(=O)COC(=O)CCC(=O)O`, the Potency was “inactive”.
In the case of `CO[Si](CCCNc1ccccc1)(OC)OC`, the Potency is reported as “inactive”.
In the case of `O=CC=C(c1ccccc1)c1ccccc1`, the Potency is reported as “inactive”.
In the case of `ON=C1CCCC1`, the Potency is reported as “inactive”.
With `Cc1ccc(-n2nc(C(C)(C)C)cc2NC(=O)Nc2ccc(OCCN3CCOCC3)c3ccccc23)cc1` the Potency was 16.8 µM (active).
For `CNC(=O)c1ccccc1`, the Potency was “inactive”.
For `NNc1nc(-c2ccc(N)cc2)cs1`, the Potency was “inactive”.
With `CC(=O)N1CCN(c2ccc(OC[C@H]3CO[C@](Cn4ccnc4)(c4ccc(Cl)cc4Cl)O3)cc2)CC1` the Potency was 43.6 µM (active).
`COc1cc(/C=C/C(=O)O[C@H]2CC[C@]34C[C@]35CC[C@]3(C)[C@@H]([C@H](C)CCC=C(C)C)CC[C@@]3(C)[C@@H]5CC[C@H]4C2(C)C)ccc1O` was tested, and the Potency was “inactive”.
For `Cn1cc(C(=O)[C@@H]2CCc3nc[nH]c3C2)c2ccccc21`, the Potency was “inactive”.
For `O=c1cccccc1O`, the Potency was “inactive”.
`CCOC(=O)O[C@]1(C(=O)OCCl)CC[C@H]2[C@@H]3CCC4=CC(=O)C=C[C@]4(C)[C@H]3[C@@H](O)C[C@@]21C` was tested, and the Potency was “inactive”.
For `Cc1c(C)c2c(c(C)c1O)CCC(C)(COc1ccc(CC3SC(=O)NC3=O)cc1)O2` (stereo not given), the Potency was “inactive”.
`CC(C)(C)CC(C)(C)c1ccc(OCCOCC[N+](C)(C)Cc2ccccc2)cc1` was tested, and the Potency was “inactive”.
For `N#CC1(c2ccc(F)cc2)CCC(=O)CC1`, the Potency was “inactive”.
`Clc1ccc2nsnc2c1NC1=NCCN1` was tested, and the Potency was “inactive”.
In the case of `O=C(c1ccc(O)cc1O)c1ccc(O)cc1O`, the Potency is reported as “inactive”.
`NNC(=O)c1cccc(C(=O)NN)c1` was tested, and the Potency was “inactive”.
`CC1=C(C(=O)OC(C)C)C(c2cccc([N+](=O)[O-])c2)C(C(=O)OC2CN(C(c3ccccc3)c3ccccc3)C2)=C(N)N1` (stereo not given) was tested, and the Potency was 29.8 µM (active).
With `Nc1ccccc1O` the Potency was “inactive”.
In the case of `CCCCN(CCCC)C(=O)N(CCCC)CCCC`, the Potency is reported as “inactive”.
For `Cc1cc(O)c(Cl)c(C)c1Cl`, the Potency was 49 µM (active).

— PubChem BioAssay (Tox21)
Potency means the concentration at half of the fitted maximal effect.
